Lamin A splicing – LMNA splicing modulation; HeLa LMNA splicing GFP/RFP minigene ratio, 48 h; Potency, µM (series often up to 46.1 µM), for inactives: at the highest dose ratio change, negative = inhibition, most hits filed as inhibitors; hit rate 0.01% among 200,000; active = well fitted inhibition curve with a large enough effect in the signal ratio, with a control signal flat, not every such curve was filed as active; inconclusive = small, poorly fitted or top-dose-only effect, or effect the other way, or a change in a side signal; the % refers to the signal ratio; also: potency is read from the fitted curve at half-maximal effect; % is scaled to controls: 0 for no effect and ±100 for the full control effect
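Read-out is the ratio of GFP to DsRed2 object intensity, acquired by 488 nm laser-scanning cytometry on HeLa lamin A-EGFP minigene reporter cells. Compound incubation 48 hrs at 37 °C in Opti-MEM with 2% FBS; DMSO 0.5% final.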
Tau fibril FP – blocks human tau fibril formation measured by polarization; P10636; K18 P301L tau heparin fibrillization, Alexa594 FP, 6 h; Potency, µM (titrated, usually from 57.7 µM), without a hit: top-dose activity, negative = inhibition, hits mostly inhibitors; hit rate 0.39% among 280,000; AID 1468; also: potency is read from the fitted curve at half-maximal effect; % is scaled to controls: 0 for no effect and ±100 for the full control effect; nearly all actives have a fitted effect of over 55% in size
Target sequence (P10636 561-689 P618L limits assumed): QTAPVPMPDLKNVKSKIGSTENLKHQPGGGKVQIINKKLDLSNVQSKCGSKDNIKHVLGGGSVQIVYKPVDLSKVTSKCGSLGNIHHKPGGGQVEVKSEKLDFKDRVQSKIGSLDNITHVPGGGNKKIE
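Human tau K18 […] P301L fragment, 15 uM unlabeled plus 0.24 uM Alexa 594-labeled tau (final), with compound and 20 uM heparin in 100 mM sodium acetate pH 7; 6 hr at 37 C, then Alexa 594 FP read.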
Tau fluor counter – counter-screen for tau fibril formation inhibitors | AID 1463 | Potency, µM (series often up to 57.7 µM), without a hit: at the top dose activity change, negative = decrease | hit rate 0.93% among 280,000 | tau K18 P301L Alexa594 fluorescence, heparin fibrillization; also: potency is read from the fitted curve at half-maximal effect; % is scaled to controls: 0 for no effect and ±100 for the full control effect; nearly all actives have a fitted effect of over 55% in size
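Human K18 P301L tau (15 uM unlabeled plus 0.24 uM Alexa 594-labeled, final) in 100 mM sodium acetate pH 7 was mixed with compound and 20 uM heparin and incubated 6 hr at 37 C.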
Tau fibril ThT – tau fibrillization inhibition (ThT binding). P10636. recombinant tau K18 P301L, heparin-induced fibrillization, ThT fluorescence. Potency, µM (doses to about 57.4 µM), inactives show at the highest dose activity, negative = inhibition, actives largely listed as inhibitors. hit rate 2.1% among 270,000. AID 1460; also: potency is read from the fitted curve at half-maximal effect; % is scaled to controls: 0 for no effect and ±100 for the full control effect; nearly all actives have a fitted effect of over 55% in size
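ThT emission at 510 nm, taken 1 hr after adding 30 uM dye, quantifies aggregates formed when 20 uM heparin acts on human tau K18 P301L for 6 hr at 37 C.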
CBFb-RUNX1 inh – blocks binding between human CBF-beta and RUNX1. Q01196+Q13951. AlphaScreen CBFb-His/RUNX1-biotin binding, biochemical. Potency, µM (titrated, usually from 59.8 µM), for the others: at the highest dose activity, negative = inhibition, hits mostly inhibitors. 230,000 tested, under 10 active. AID 1477; also: % of control where 0% means no effect
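CBF-beta (His) and RUNX1 (biotin), 30 nM each; 20 min preassociation; + compound, 15 min; + beads 50 ng each (Ni, streptavidin), 90 min; RT; AlphaScreen read.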
JMJD2E inh – blocks human JMJD2E demethylase activity; B2RXH2; JMJD2E catalytic domain, FDH-coupled NADH fluorescence (FDH is formaldehyde dehydrogenase); Potency, µM (series often up to 57.1 µM), for the others: at the highest dose activity change, negative = inhibition, most hits filed as inhibitors; hit rate 1.6% among 230,000; AID 2147; active = well fitted inhibition curve with a large enough effect, not every such curve was filed as active; inconclusive = small, poorly fitted or top-dose-only effect, or another doubt; inactive = no such curve, though single readings can be large or run the other way;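 also: potency is read from the fitted curve at half-maximal effect; 0% = wells with enzyme and -100% = buffer wells without enzyme; nearly all actives have a fitted effect of over 50% in size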
Target sequence (B2RXH2 1-337 limits assumed): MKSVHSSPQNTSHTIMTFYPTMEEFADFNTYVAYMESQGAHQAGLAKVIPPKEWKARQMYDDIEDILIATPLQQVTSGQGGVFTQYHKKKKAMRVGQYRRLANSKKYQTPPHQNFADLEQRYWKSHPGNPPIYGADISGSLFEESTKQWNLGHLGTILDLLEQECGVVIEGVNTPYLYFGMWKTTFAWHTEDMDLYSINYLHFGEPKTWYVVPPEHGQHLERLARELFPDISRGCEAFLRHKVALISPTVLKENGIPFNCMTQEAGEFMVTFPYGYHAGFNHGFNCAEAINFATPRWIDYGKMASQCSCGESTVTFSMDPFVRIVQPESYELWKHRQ
An asterisk follows results filed as active; [ ] = another dose, or the depositor's remark. Compounds with a hit are over-represented: about 3.2% of the library has one in this group of screens. Unless noted, calls follow the shape of the dose curve; as a rule, active = well fitted curve in the direction sought with a large enough effect; inconclusive = small, poorly fitted or top-dose-only effect, or another doubt; inactive = no such curve, though single readings can be large; an effect the other way counts as inactive or inconclusive.

Results for Cc1nc2cnc(N3CCOCC3)nc2n(C2CC2)c1=O ?
Lamin A splicing: -7%

Results for CCc1ccc(C2c3c(-c4ccccc4O)n[nH]c3C(=O)N2Cc2cccnc2)cc1 (centres undefined) ?
Tau fibril FP: -10%; Tau fluor counter: -13%; Tau fibril ThT: 10%

What do the screens show for `CCOC(=O)C1=NN(c2ccccc2)C(=O)/C1=C\c1ccc(N(C)C)cc1`?
Lamin A splicing: -6%; Tau fibril FP: 3%; Tau fluor counter: -29%; Tau fibril ThT: inconclusive; CBFb-RUNX1 inh: -6%; JMJD2E inh: 1%

What do the screens show for `O=C(O)c1ccc(N/N=C/C(Br)=C/c2ccccc2)cc1`?
Tau fibril FP: 7%; Tau fluor counter: inconclusive; Tau fibril ThT: 14µM*; CBFb-RUNX1 inh: -7%; JMJD2E inh: -6%

Results for CC1=NN(Cc2ccccc2)C(=O)/C1=C\c1ccc(N(C)C)cc1 ?
Lamin A splicing: -5%; Tau fibril FP: -1%; Tau fluor counter: -23%; Tau fibril ThT: 20µM*; CBFb-RUNX1 inh: inconclusive; JMJD2E inh: -7%

Results for COc1cccc(NC(=O)C(Cc2ccccc2)N2Cc3ccccc3C2=O)c1 (centres undefined) ?
Lamin A splicing: 11%[46 µM]; Tau fibril FP: -8%; Tau fluor counter: 11%; Tau fibril ThT: 10%

What do the screens show for `COC(=O)COc1ccc(Oc2nc(NC(C)(C)C)nc(N3CCOCC3)n2)nn1`?
Tau fibril FP: 6%; Tau fluor counter: 4%; Tau fibril ThT: 0%

What do the screens show for `C(=Nc1ccc(Nc2ccccc2)cc1)c1ccc2ccccc2c1`?
Lamin A splicing: inconclusive; Tau fibril FP: inconclusive; Tau fluor counter: 8.9µM*[quencher]; Tau fibril ThT: 7.9µM*; CBFb-RUNX1 inh: -7%; JMJD2E inh: 4%

What do the screens show for `N#CC1=C2SCN(C3CCCCC3)CN2C(=O)CC1c1ccc(Cl)cc1` (centres undefined)?
Tau fibril FP: inconclusive; Tau fluor counter: -24%; Tau fibril ThT: 28µM*

What do the screens show for `Cc1cc(C)cc(NC(=O)Cn2nnc(-c3ccccc3F)n2)c1`?
Lamin A splicing: 20%[46 µM]; Tau fibril FP: -23%; Tau fluor counter: -16%; Tau fibril ThT: -11%

What do the screens show for `Cc1cc2ccccn2c1C(=S)NC(=O)c1ccccc1`?
Lamin A splicing: 2%; Tau fibril FP: 2%; Tau fluor counter: -19%; Tau fibril ThT: 16µM*; JMJD2E inh: -29%

Results for CC(=O)c1ccc(NC(=S)NCCc2cccc(Cl)c2)cc1 ?
Lamin A splicing: 5%[46 µM]; Tau fibril FP: 25µM*; Tau fluor counter: inconclusive; Tau fibril ThT: 3%; CBFb-RUNX1 inh: -2%; JMJD2E inh: 3%

Results for CCCCCCCc1ccc(-c2ccc(O)cc2)nc1 ?
Tau fibril FP: inconclusive; Tau fluor counter: 14µM*[quencher]; Tau fibril ThT: inconclusive; CBFb-RUNX1 inh: 8%; JMJD2E inh: -3%

Results for COC1(C)CCC2OC2(C)CCC2C1CC2(C)C (centres undefined) ?
Lamin A splicing: -10%; Tau fibril FP: -6%; Tau fluor counter: 0%; Tau fibril ThT: 4%; JMJD2E inh: 1%

What do the screens show for `O=C(Nc1ccc2c(c1)OCO2)c1cccs1`?
Lamin A splicing: 2%; Tau fibril FP: 0%; Tau fluor counter: -12%; Tau fibril ThT: -11%; CBFb-RUNX1 inh: 0%; JMJD2E inh: 9%

How did O=C(COc1ccccc1)NCC(=O)N/N=C/c1ccc(O)cc1O do in these assays?
Tau fibril FP: inconclusive; Tau fluor counter: 4%; Tau fibril ThT: -8%; CBFb-RUNX1 inh: 6%; JMJD2E inh: 14µM*

What do the screens show for `Cc1cc(C)cc(NC(=O)Cc2noc3ccccc23)c1`?
Lamin A splicing: inconclusive; Tau fibril FP: 0%; Tau fluor counter: 5%; Tau fibril ThT: -3%
